Assay [1] can be described thus: NCI Yeast Anticancer Drug Screen. Data for the rad50 strain (AID 155).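 Note: 0% = growth of vehicle-only cultures of the same strain.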 The note with it: S. cerevisiae rad50 strain growth inhibition; at 50.0 µM; stronger effect = higher value. The method in brief:
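Vehicle-treated cultures provide the reference for the growth inhibition reported for compound-exposed, repair-deficient yeast.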

Assay [2] can be described thus: NCI Yeast Anticancer Drug Screen. Data for the mec2-1 strain (AID 157). The note with it: S. cerevisiae mec2-1 strain, at 50.0 µM, stronger effect = higher value. The procedure, abridged:
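Using mec2-1 yeast: add compound, measure growth, express inhibition versus vehicle-treated cultures.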

Assay [3] in a line: NCI Yeast Anticancer Drug Screen. Data for the sgs1 mgt1 strain (AID 161).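 Note: 0% = growth of cultures given vehicle only.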 The note with it: S. cerevisiae sgs1 mgt1 strain, at 50.0 µM, stronger effect = higher value. The method in brief: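 Compounds are added to genetically altered yeast, and growth is compared with cultures given vehicle alone to give percent inhibition.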
Assay [4] can be described thus: NCI Yeast Anticancer Drug Screen. Data for the cln2 rad14 strain (AID 165).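 Note: 0% = growth equal to vehicle treated cultures.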 The note with it: S. cerevisiae cln2 rad14 strain, at 50.0 µM, stronger effect = higher value. The procedure, abridged:
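Yeast strain cln2 rad14, bearing defects in cell cycle control and DNA repair, serves as the test system; values reflect growth inhibition compared with vehicle.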

Assay [5] is described as follows: NCI Yeast Anticancer Drug Screen. Data for the bub3 strain (AID 167). The note with it: S. cerevisiae bub3 mutant strain, at 50.0 µM, stronger effect = higher value. The method in brief:
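Mutant yeast screening strain plus compound; vehicle-treated cultures serve as the 0% inhibition reference.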

A short description of assay [6]: NCI Yeast Anticancer Drug Screen. Data for the mlh1 rad18 strain (AID 175). The settings on record: S. cerevisiae mlh1 rad18 strain growth inhibition; at 50.0 µM; stronger effect = higher value. The method in brief:
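Steps: expose repair-defective yeast to compound; measure growth; express inhibition against vehicle-treated controls.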

Molecules are shown by their SMILES. Several values for one entry are separate records, joined by “and”; a condition that tells them apart may be missing. Identical values can stand only once. About 79,000 compounds went through this panel and 15% of them were active in at least one assay; those are over-represented in the sample as a whole. Some structures have more than one record in an assay (separate samples or runs), and their calls can disagree. Activity calls are given as the source filed them. Cut-off read from the data, not from the text of the source: active = growth inhibition above about 70%; inactive = the rest.

On to `CCOC(=O)CNC(=O)c1ccccc1`, for which the growth inhibition is 3.7% (inactive) and -12.2% (inactive) in assay [1]; -7% (inactive) and -36.4% (inactive) in assay [2]; -9.55% (inactive) and -7.05% (inactive) in assay [3]; -8% (inactive) and -13.8% (inactive) in assay [4]; -2.35% (inactive) and 27.1% (inactive) in assay [5]; -1% (inactive) and -4.65% (inactive) in assay [6].
On to `O=C1CC(=P(c2ccccc2)(c2ccccc2)c2ccccc2)C(=O)N1c1ccccc1`, for which the growth inhibition is -24.2% (inactive) and 22.2% (inactive) in assay [1]; -15.6% (inactive) and -12% (inactive) in assay [2]; -7.95% (inactive) and 42.8% (inactive) in assay [3]; 5.05% (inactive) and 33.2% (inactive) in assay [4]; -9.45% (inactive) and 10.2% (inactive) in assay [5]; -12.8% (inactive) and 21.6% (inactive) in assay [6].
Turning to `O=C(NC(=O)c1cn(C2OC(CO)C(O)C2O)c(=O)[nH]c1=O)OCc1ccccc1` (stereo not given), the growth inhibition was -3.55% (inactive) and -14.8% (inactive) in assay [1]; -4.8% (inactive) and 23.7% (inactive) in assay [2]; -25.6% (inactive) and -8.85% (inactive) in assay [3]; 11.1% (inactive) and 20.3% (inactive) in assay [4]; -19.6% (inactive) and -17.8% (inactive) in assay [5]; -19.6% (inactive) and 0.55% (inactive) in assay [6].
In the case of `O=c1[nH]c2[nH]c(=S)[nH]c(=S)c2[nH]1`, the growth inhibition in assay [1] was -19.7% (inactive) and 13.8% (inactive); in assay [2], 8.45% (inactive) and -2.5% (inactive); in assay [3], -17.5% (inactive) and -4.85% (inactive); in assay [4], 13.8% (inactive) and -41.7% (inactive); in assay [5], -24.7% (inactive) and -10.8% (inactive); in assay [6], -20.1% (inactive) and -0.3% (inactive).
In the case of `Nc1ccc(C(=O)O)c(O)c1`, the growth inhibition in assay [1] is -8.6% (inactive) and 15.1% (inactive); in assay [2], -7.4% (inactive) and -2.45% (inactive); in assay [3], -4.15% (inactive) and -14.9% (inactive); in assay [4] it was -40.9% (inactive) and 1.75% (inactive); in assay [5], 0.25% (inactive) and -2.25% (inactive); in assay [6], -8.05% (inactive) and 24.8% (inactive).
As for `CC(C)C1C=C2CCC3C(C)(C(=O)O)CCCC3(C)C2CC1` (stereo not given), the growth inhibition in assay [1] was 79.6% (active) and 46.2% (inactive); in assay [2] it was 68.2% (inactive) and 58.1% (inactive); in assay [3], 22.8% (inactive) and 48% (inactive); in assay [4], 73.7% (active) and 65.3% (inactive); in assay [5], 65.2% (inactive) and 44.9% (inactive); in assay [6], 81.7% (active) and 49.9% (inactive).
`N#Cc1c(-c2ccccc2)cc(-c2ccccc2)n(C2OC(CO)C(O)C(O)C2O)c1=O` (stereo not given): the growth inhibition is -14.6% (inactive) and -8.2% (inactive) in assay [1]; -2.85% (inactive) and -9.1% (inactive) in assay [2]; 4.85% (inactive) and -5.85% (inactive) in assay [3]; 1.2% (inactive) and 12.4% (inactive) in assay [4]; 5.65% (inactive) and 8.3% (inactive) in assay [5]; -7.95% (inactive) and -10.8% (inactive) in assay [6].
`CCOC(=O)c1ccc(O)c(O)c1`: the growth inhibition in assay [1] is -23.9% (inactive) and 15.5% (inactive); in assay [2] it was -28.1% (inactive) and 6.75% (inactive); in assay [3], -6.65% (inactive) and 4.05% (inactive); in assay [4], -12.2% (inactive) and 8.9% (inactive); in assay [5], -11.8% (inactive) and 0.7% (inactive); in assay [6], -8.8% (inactive) and -5.75% (inactive).
For the compound `Cc1ccc(S(=O)(=O)Oc2cc(N)c3c(n2)CCC3)cc1`, the growth inhibition in assay [1] is -4.7% (inactive) and 5.5% (inactive); in assay [2] it was -13.6% (inactive) and -7.8% (inactive); in assay [3], 7.8% (inactive) and -23.3% (inactive); in assay [4] it was -48.2% (inactive) and 6.55% (inactive); in assay [5], -16.2% (inactive) and -0.65% (inactive); in assay [6], -3.45% (inactive) and 0.5% (inactive).
Consider `CCCCCCCCCCCC(=O)Nc1ccccc1`, for which the growth inhibition was -22.6% (inactive) and -29.2% (inactive) in assay [1]; -4.05% (inactive) and -16.9% (inactive) in assay [2]; 1.2% (inactive) and -18.3% (inactive) in assay [3]; -31.7% (inactive) and -71% (inactive) in assay [4]; 24.8% (inactive) and -9.7% (inactive) in assay [5]; 14.4% (inactive) and -31.1% (inactive) in assay [6].
Take `Nc1ccc(O)c2c1C(=O)c1c(O)ccc(N)c1C2=O`: the growth inhibition was 59.8% (inactive) and 13.4% (inactive) in assay [1]; 11.4% (inactive) and -13.4% (inactive) in assay [2]; 16.4% (inactive) and -0.55% (inactive) in assay [3]; -16.1% (inactive) and -0.65% (inactive) in assay [4]; 43.2% (inactive) and 8.25% (inactive) in assay [5]; 42.1% (inactive) and 11.8% (inactive) in assay [6].
Take `O=C1O/C(=C(/C(=O)O)c2ccc(O)cc2)C(O)=C1c1cc2c3c(c(O)cc(C4=C(O)/C(=C(\C(=O)O)c5ccc(O)cc5)OC4=O)c3c1)OC2=O`: the growth inhibition in assay [1] was -12.8% (inactive) and -7% (inactive); in assay [2], -7.25% (inactive) and -10.4% (inactive); in assay [3] it was -8.55% (inactive) and 5.6% (inactive); in assay [4], -0.65% (inactive) and -9.85% (inactive); in assay [5], -5% (inactive) and -1.65% (inactive); in assay [6], 3.4% (inactive) and 4.6% (inactive).
For `CC(Cc1ccccc1)NC1=NCCO1` (stereo not given), the growth inhibition is -10.2% (inactive) and -16.2% (inactive) in assay [1]; -4.95% (inactive) and -18.4% (inactive) in assay [2]; 0.55% (inactive) and 1.5% (inactive) in assay [3]; 17.1% (inactive) and -13.2% (inactive) in assay [4]; -25.9% (inactive) and -27.4% (inactive) in assay [5]; 0.1% (inactive) and 72.5% (active) in assay [6].
Regarding `CCCCCC(O)C1C(=O)OC(C)C(O)/C=C/C=C/C=C/C=C\C=C(\C)C(O)CC(O)CC(O)CC(O)CC(O)CC(O)CC1O` (stereo not given), the growth inhibition was 2.6% (inactive) and 13.8% (inactive) in assay [1]; 16.9% (inactive) and -17.5% (inactive) in assay [2]; -18.1% (inactive) and -4.65% (inactive) in assay [3]; 68.2% (inactive) and 1.3% (inactive) in assay [4]; 5.85% (inactive) and 12.3% (inactive) in assay [5]; 62.3% (inactive) and 6.3% (inactive) in assay [6].
In the case of `O=[N+]([O-])c1ccc2c(c1)C(=Nc1ccccc1)c1cccc([N+](=O)[O-])c1-2`, the growth inhibition in assay [1] is 6.55% (inactive) and -21.9% (inactive); in assay [2] it was 16.2% (inactive) and -12.8% (inactive); in assay [3], 15.6% (inactive) and -6.05% (inactive); in assay [4] it was -36.9% (inactive) and -24.8% (inactive); in assay [5] it was 8.8% (inactive) and 8.9% (inactive); in assay [6], 20.3% (inactive) and -26.3% (inactive).

Source of the values: PubChem BioAssay (NCI).
